In PubChem BioAssay one finds composite z-score and z-score data, which are given here for 14 molecules.

Experiment [1] relates to Wnt5a (protein binding on small-molecule microarray). In words: small molecules binding Wnt5a protein – biophysical, small-molecule microarray, 635/667 nm fluorescence, primary screen (AID 1142).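 Note: fluorescence read at 667 nm with signal to noise per printed feature.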 The conditions noted are these: 635 nm fluorescence, higher = more signal.
The nature of experiment [2]: ATP-based viability of Huh7 replicon cells – cell-based, CellTiter-Glo luminescence, basal, 48 h, cytotoxicity control for HCV replication inhibitor project, primary screen (AID 1143).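 Note: Huh7 hepatoma cells carrying a hepatitis C replication reporter with no stimulus; test concentration not given here.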 The conditions noted are these: higher = more signal, called active from +8 up or from −8 down. A general note: A replicon is a self-replicating genome or part of one, used to study replication in cells.

A short description of experiment [3]: Pseudomonas biofilm growth suppression – PAO1 strain, BacTiter-Glo luminescence, LB-PBS, primary screen (AID 1144). The conditions noted are these: P. aeruginosa PAO1 biofilm, 12 h, higher = more signal.
The nature of experiment [4]: basal CRE-LacZ reporter activity in PC12 – cell-based, unstimulated, primary screen (AID 1145). To be noted: no forskolin, luminescence, 4.5 h, higher = more signal, called active from +8 up or from −8 down.
A short description of experiment [5]: forskolin-driven CRE-LacZ activity in PC12 – cell-based, CRE-LacZ reporter, forskolin-stimulated, primary screen (AID 1146).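 Note: PC12 cells with 6xCRE LacZ reporter stimulated by forskolin 10 µM; beta-galactosidase reporter signal reflecting CREB driven transcription.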 To be noted: luminescence, 4.5 h, higher = more signal, called active from +8 up or from −8 down.
For experiment [6], the target named is Streptavidin (Streptomyces avidinii) (UniProt P22629). In words: compounds binding control protein streptavidin – biophysical, small-molecule microarray, 635/667 nm fluorescence, artefact control for SMM compound annotation, primary screen (AID 1147).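 Note: signal reflects streptavidin binding to arrayed compounds as a control protein.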 To be noted: higher = more signal.
Experiment [7] can be described thus: probe aInhba binding on compound microarray – biochemical, small-molecule microarray, 635/667 nm fluorescence, primary screen (AID 1148).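 Note: score merges 667nm spot fluorescence with signal-to-noise for antibody binding to printed compounds.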 To be noted: higher = more signal.
Experiment [8] has as its target Torsin-1A (Homo sapiens) (UniProt O14656). In words: TOR1A wild-type binding on microarray – cell lysate, small-molecule microarray, lysate, 635/667 nm, primary screen (AID 1149). To be noted: COS7 hTOR1A-WT lysate, 635 nm fluorescence, higher = more signal.
Experiment [9] has the same target. The experiment can be described thus: torsin A mutant lysate binding on microarrays – cell lysate, small-molecule microarray, COS7 lysate, 635/667 nm fluorescence, primary screen (AID 1150).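 Note: score pools 667 nm emission and signal to noise measuring lysate protein binding.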 To be noted: COS7 hTOR1A mutant lysate, 635 nm fluorescence, higher = more signal.
Experiment [10] relates to Sonic hedgehog protein (Shh). The experiment can be described thus: Sonic hedgehog microarray binding compounds – biochemical, small-molecule microarray, 635/667 nm fluorescence, primary screen (AID 1151).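 Note: Shh protein binding to compounds spotted on small-molecule microarray slides; score combines spot fluorescence intensity with signal-to-noise across triplicate slides.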 To be noted: 635 nm fluorescence, higher = more signal.

Activity calls are given as the source filed them. Unless noted, the rule behind the calls is not given here.

Sequence of Torsin-1A (Homo sapiens) (O14656 whole entry, looked up): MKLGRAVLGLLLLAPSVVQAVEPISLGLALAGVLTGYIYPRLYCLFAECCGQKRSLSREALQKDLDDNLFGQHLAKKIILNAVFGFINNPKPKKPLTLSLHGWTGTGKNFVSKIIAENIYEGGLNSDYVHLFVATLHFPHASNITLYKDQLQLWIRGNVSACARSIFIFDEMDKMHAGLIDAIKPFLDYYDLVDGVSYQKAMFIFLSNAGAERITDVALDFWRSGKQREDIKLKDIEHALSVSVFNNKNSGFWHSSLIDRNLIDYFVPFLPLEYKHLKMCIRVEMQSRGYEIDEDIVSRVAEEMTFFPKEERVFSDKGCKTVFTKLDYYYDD
Sequence of Streptavidin (Streptomyces avidinii) (P22629 whole entry, looked up): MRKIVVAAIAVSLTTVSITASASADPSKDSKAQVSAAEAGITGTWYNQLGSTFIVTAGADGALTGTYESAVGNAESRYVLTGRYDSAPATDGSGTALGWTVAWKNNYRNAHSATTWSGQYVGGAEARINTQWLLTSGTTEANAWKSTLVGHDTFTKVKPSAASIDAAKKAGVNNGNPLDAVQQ

For the molecule `Cc1ccc(C(C)CC(O)C2C=CC3C(=O)N(C)C(=O)C3N2NC(=O)OC(C)(C)C)o1` (stereo not given), the composite z-score is 0.376 in [1]; 1.22 in experiment [6]; 0.4 in [7]; 0.204 with Torsin-1A (Homo sapiens) [8]; 1.05 with Torsin-1A (Homo sapiens) [9]; 0.245 in experiment [10]. The z-score in experiment [2] was 0.963 (inactive); in [3], 0.399 (inactive); in [4] it was 0.0569 (inactive); in experiment [5], -0.0179 (inactive).
For `CN(C)C(=O)[C@@]1(Cc2ccccc2CN=[N+]=[N-])N=C(c2ccc(OCCCO)cc2)O[C@H]1c1ccccc1`, the composite z-score in experiment [1] was 0.522; in experiment [6], -0.154; in [7], 0.7; with Torsin-1A (Homo sapiens) [8], 0.209; in the experiment with Torsin-1A (Homo sapiens) [9], 0.681; in [10] it was -0.221. Moreover, the z-score in experiment [2] is -2.54 (inactive); in experiment [3], 0.378 (inactive); in [4], 0.629 (inactive); in experiment [5], -0.524 (inactive).
Consider `CCCCCC1=C2CNC(CCC)(C(=O)OC)C=C2C(C)C1=O` (stereo not given), for which the composite z-score in experiment [1] was 0.0324; in [6], 0.441; in [7], 0.345; with Torsin-1A (Homo sapiens) [8], -0.449; with Torsin-1A (Homo sapiens) [9] it was 0.0188; in [10] it was 0.368. The z-score in [2] was -0.86 (inactive); in experiment [3], 0.617 (inactive); in experiment [4], -0.751 (inactive); in experiment [5] it was 0.974 (inactive).
`CCCCCN1CC=CC23O[C@@H]4/C=C\CCCOC(=O)C4[C@H]2C(=O)N(CCCO)[C@@H]3C1=O` (stereo not given in full): the composite z-score is 0.132 in [1]; -0.413 in experiment [6]; -0.233 in experiment [7]; 2.02 in the experiment with Torsin-1A (Homo sapiens) [8]; 2.27 with Torsin-1A (Homo sapiens) [9]; -0.163 in experiment [10]. For the same molecule, the z-score is 0.37 (inactive) in experiment [2], -1.17 (inactive) in experiment [3], -0.619 (inactive) in experiment [4] and -0.812 (inactive) in [5].
On to `CCOC(=O)C1=CCC(c2ccccc2)N(S(=O)(=O)CC[Si](C)(C)C)C1` (stereo not given), for which the composite z-score was -0.386 in [1]; -0.192 in experiment [6]; -0.363 in experiment [7]; 1.04 with Torsin-1A (Homo sapiens) [8]; 0.673 with Torsin-1A (Homo sapiens) [9]; -0.302 in experiment [10]. Also, the z-score in [2] is -4.87 (inactive); in experiment [3], -0.296 (inactive); in experiment [4], -0.322 (inactive); in [5] it was 0.497 (inactive).
Take `CCOC(=O)C[C@H]1[C@H](OC(=O)c2cc3ccccc3oc2=O)[C@@H](NC(=O)Cc2ccc(OC)cc2)c2cc(OCCCO)ccc2N1C(=O)c1ccccc1`: the composite z-score came out at 0.0687 in experiment [1]; 0.308 in [6]; 0.0713 in [7]; 0.388 with Torsin-1A (Homo sapiens) [8]; 0.804 with Torsin-1A (Homo sapiens) [9]; 0.189 in experiment [10]. Further, the z-score in [2] is -3.21 (inactive); in experiment [3] it was -0.797 (inactive); in experiment [4], 4.1 (inactive); in [5], -0.27 (inactive).
In the case of `C[N+](C)(C)CCCCNC(=O)[C@H]1C[C@H]2C(=O)N[C@@H](Cc3ccccc3)C(=O)N2[C@H]1c1ccc(O)cc1`, the composite z-score in experiment [1] is 0.134; in experiment [6], -0.455; in [7], 0.106; in the experiment with Torsin-1A (Homo sapiens) [8] it was 0.81; in the experiment with Torsin-1A (Homo sapiens) [9], 0.513; in experiment [10] it was 2.04. Also, the z-score in experiment [2] is 0.0641 (inactive); in experiment [3], 0.0228 (inactive); in experiment [4], 0.143 (inactive); in experiment [5] it was 0.465 (inactive).
In the case of `CC(=O)NCCCC[C@@H]1NC(=O)[C@@H]2C[C@H](C(=O)NCCCCN(C)C)[C@H](c3cccc(OCCO)c3)N2C1=O`, the composite z-score was -0.0339 in experiment [1]; -0.451 in [6]; -0.154 in experiment [7]; -1.28 with Torsin-1A (Homo sapiens) [8]; 0.0889 with Torsin-1A (Homo sapiens) [9]; 1.04 in experiment [10]. The z-score in experiment [2] was 0.344 (inactive); in experiment [3], -0.269 (inactive); in experiment [4], 0.0043 (inactive); in [5] it was -0.874 (inactive).
For `Cc1ccc(S[C@]2(C(=O)NCC(F)(F)F)CC(=O)N(C(C)C)[C@@H]2c2ccc(CO)cc2I)cc1`, the composite z-score was 0.0446 in experiment [1]; -0.563 in experiment [6]; -0.128 in experiment [7]; -0.846 with Torsin-1A (Homo sapiens) [8]; -0.474 in the experiment with Torsin-1A (Homo sapiens) [9]; -0.594 in [10]. Further, the z-score is -1.53 (inactive) in experiment [2], 0.111 (inactive) in [3], 0.118 (inactive) in experiment [4] and 0.725 (inactive) in experiment [5].
With `O=C1NC(=O)C2C1C=CC(C(O)Cc1ccccc1)N2Nc1ccc(Cl)cc1Cl` (stereo not given), the composite z-score is -0.209 in [1]; 0.889 in [6]; 0.0345 in experiment [7]; -0.0973 with Torsin-1A (Homo sapiens) [8]; 1.12 with Torsin-1A (Homo sapiens) [9]; -0.546 in [10]. The z-score is -0.0389 (inactive) in [2], -0.171 (inactive) in experiment [3], 0.44 (inactive) in experiment [4] and 0.115 (inactive) in experiment [5].
`O=C1C2C=CC(C(O)C3CCCCC3)N(Nc3ccc([N+](=O)[O-])cc3)C2C(=O)N1c1ccccc1` (stereo not given): the composite z-score in experiment [1] was -0.457; in [6], 0.48; in experiment [7], -0.213; with Torsin-1A (Homo sapiens) [8] it was -0.465; with Torsin-1A (Homo sapiens) [9], -0.199; in experiment [10] it was -1.09. The z-score is -0.415 (inactive) in experiment [2], -0.998 (inactive) in experiment [3], 0.537 (inactive) in experiment [4] and 1.13 (inactive) in [5].
With `CCCC[C@@H]1C[C@H]1[C@@H](NC(=O)c1ccco1)c1ccc(C(=O)OC)cc1`, the composite z-score is -0.195 in experiment [1]; 0.564 in experiment [6]; -0.154 in experiment [7]; -0.708 in the experiment with Torsin-1A (Homo sapiens) [8]; -0.319 with Torsin-1A (Homo sapiens) [9]; -1.47 in experiment [10]. For the same molecule, the z-score is -1.88 (inactive) in experiment [2], -0.333 (inactive) in experiment [3], 0.0075 (inactive) in experiment [4] and 1.58 (inactive) in experiment [5].
On to `CC(C)(C)OC(=O)CC[C@@]1(C(=O)NCC(O)CO)N=C(c2ccc(OCCCO)cc2)O[C@@H]1c1ccccc1N=[N+]=[N-]` (stereo not given in full), for which the composite z-score in experiment [1] was found to be 0.849; in experiment [6], 1.85; in experiment [7] it was 0.289; in the experiment with Torsin-1A (Homo sapiens) [8], 1.45; with Torsin-1A (Homo sapiens) [9], 1.76; in experiment [10] it was 0.146. Also, the z-score in [2] is -0.371 (inactive); in experiment [3] it was -1.18 (inactive); in experiment [4], -0.183 (inactive); in experiment [5] it was -0.173 (inactive).
On to `CCOC(=O)C[C@H]1[C@H](OC(=O)Cc2ccc3c(c2)OCO3)[C@@H](NC(=O)c2ccc(-c3ccccc3)cc2)c2cc(OCCCO)ccc2N1C(=O)Cc1ccc(OC)cc1`, for which the composite z-score was 0.267 in experiment [1]; 0.0687 in experiment [6]; -0.0754 in experiment [7]; 0.0816 in the experiment with Torsin-1A (Homo sapiens) [8]; 0.394 with Torsin-1A (Homo sapiens) [9]; 0.965 in experiment [10]. The z-score was -0.921 (inactive) in experiment [2], -0.304 (inactive) in experiment [3], 6.24 (inactive) in experiment [4] and 0.0489 (inactive) in experiment [5].
